Data from PubChem BioAssay (NCI).
The panel holds about 83,000 compounds, 20% with a hit somewhere; the sample as a whole holds those more often.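 For each line, cells grew in 96-well plates with the test compound present at a single concentration for 48 hours.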 Unmarked numbers belong to inactive results. The source made the active and inactive calls.

Test system: SK-MEL-5 melanoma
Assay: NCI-60 one-dose screen, 48 h (100 = growth as untreated, 0 = no growth, -100 = all killed)
Settings: 10 µM unless noted
Description: Growth inhibition of the SK-MEL-5 human tumor cell line is measured as a screen for anti-cancer activity. Cells are grown in 96 well plates and exposed to the test compound for 48 hours. Compounds are tested at a single concentration, which is 10^-5 M for most compounds. The reported endpoint is percent growth (GI% or GIPRCNT), where numbers from 0 - 100% represent growth inhibition, and numbers from -100% - 0 represent cell death. For example, a value of 40 represents 60% growth inhibition. A value of 0 means no net growth occurred over the course of the experiment. A value of -40 indicates 40% of cells at the beginning of the experiment died by the end of the experiment. A value of -100 means all cells are dead at the end of the experiment.
NCI-60 Human Tumor Cell Lines Screen was performed using the standard one-dose NCI protocol, which is described in more detail at https://dtp.cancer.gov/discovery_development/nci-60/default.htm.
Compounds with GIPRCNT values below 10 were considered active. Activity score was based on GIPRCNT using the following formula: […]
Score is 0 for GIPRCNT values of 100 or above, 50 for GIPRCNT values of 0, and 100 for GIPRCNT values of -100.

| SMILES | growth |
| --- | --- |
| COc1ccc(C(O)(CCC(C)C)C(CN2CCOCC2)c2ccc(Cl)cc2)cc1 (stereo not given) | 65.5% |
| COc1cc(/C=C2\CCC/C(=C\c3cc(CN4CCCCC4)c(O)c(OC)c3)C2=O)cc(CN2CCCCC2)c1O | 92.6% |
| COC(=O)[C@H](NC(=O)C1(C)CCC[C@]2(C)[C@H]3C[C@H]4C(C(C)C)=C[C@]3(CC[C@@H]12)[C@@H]1C(=O)CCC(=O)[C@@H]14)C(C)C (stereo not given in full) | 101% |
| O=C(Nc1ccc(F)cc1F)c1cc(Cl)ccc1O | -67.5% (active) |
| Nc1ccccc1-c1ccc(-c2ccc(Cl)cc2)c2c1[nH]c1ccccc12 | 86.9% |
| COc1ccc(-n2c(C(O)c3ccccc3)n[nH]c2=S)cc1 (stereo not given) | 107% |
| N#C/C(=C\c1c(-c2ccccc2)[nH]c2ccccc12)S(=O)(=O)c1ccccc1 | 11.6% |
| COc1ccc(C(=O)Nc2ccc3nc(N4CCCCC4)cc(C)c3c2)cc1OC | 88.1% |
| Cc1sc2ncnc(Sc3nc4ccccc4[nH]3)c2c1C | -96.9% (active) |
| CN1C(=O)N(C)C2Nn3c(s/c(=C4\C(=O)N(CCc5ccccc5)c5ccccc54)c3=O)=NC21 (stereo not given) | 27.4% |
| CCOc1cccc(/C=N\Nc2nc(=O)cc(C(=O)OC)s2)c1O | 79.8% |
| Cc1nc(Nc2ccccn2)sc1C(=O)/C=C/c1ccc(Cl)cc1 | -32.4% (active) |
| COc1ccc(N(C)c2nc(N)nc3sc4c(c23)CCCC4)cc1 | -24.9% (active) |
| COc1cc(/C(C#N)=C/c2nc3c(N4CCOCC4)nc(Cl)nc3n2C)cc(OC)c1OC | -38.3% (active) |
| O=C1/C(=C/c2cccc(O)c2)COc2ccc(O)cc21 | 86.9% |
| COc1c(B(O)O)cccc1-c1nc2ccc3n[nH]c(F)c3c2c2c1CCCC2 | 88.7% |
| CN(O)c1nc(N(C)O)nc(N2CCOCC2)n1 | 34.2% |
| COc1ccc(C2=C(c3cccc(OC)c3)C(=O)c3ccc(C)nc3C2=O)cc1 | 34.6% |
| COc1cc(C(C)n2cc(-c3ccccc3)nn2)ccc1OC1CCCC1 (stereo not given) | 25.9% |
| O=C1C(=O)c2c(ccc3ccccc23)-c2ccccc21 | -69.9% (active) |

| SMILES | growth |
| --- | --- |
| Nc1cccc(Nc2cc(S(=O)(=O)O)c(N)c3c2C(=O)c2ccccc2C3=O)c1 | 103% |
| Cn1cc(-c2ccc3ncc(-c4ccc(CC(=O)Nc5cc(C(C)(C)C)no5)cc4)nc3c2)cn1 | 28.7% |
| C1CCN(c2nc(N3CCCCC3)nc(N3CCOCC3)n2)CC1 | 101% |
| C#CCn1cc(C=C2C(=O)N(C)C(=O)N(C)C2=O)c2cc(Cl)ccc21 | 99.5% |
| Nc1ccc(-c2ccc(-c3ccccc3N)c3[nH]c4ccccc4c23)cc1 | 6.03% (active) |
| C[n+]1c2ccccc2nc2ccc(NCCO)cc21 | 98% |
| COc1cc(C2C3=C(COC3=O)N(CCO)c3cc4c(cc32)OCCO4)cc(OC)c1O (stereo not given) | 12.9% |
| O=C1OC(c2ccccc2)(c2ccccc2)c2ccsc21 | 102% |
| CCCC(c1nnnn1C1CCCCC1)N1CCN(C(=O)c2ccco2)CC1 (stereo not given) | 47.1% |
| O=C1Nc2ccccc2/C1=C/c1cccs1 | 85.9% |
| CC(C)C[C@H](C(=O)N[C@@H](C)C(N)=O)N1CC=CCN(O)S1(=O)=O | 106% [5 µM] |
| O=C(NCc1ccccc1)C1CN(c2ccc(Cl)cc2)N(c2ccc(Cl)cc2)C1=O (stereo not given) | 83.3% |
| CCOC(=O)c1c(C=O)nc2ccccc2c1/C=C/c1ccc(Cl)cc1 | 83.1% |
| CC1CCCCN1CCCNC(=O)c1ccc2c(c1)sc1nc(-c3ccc(F)cc3)cn12 (stereo not given) | 99.3% |
| CCN1CCN(C(=S)SCC(=O)Nc2nc3ccc(C)cc3s2)CC1 | 97.5% |
| O=c1nc2sc3nc4ccccc4cc3cc-2s1 | 100% |
| COc1cc(NC(=O)CCSc2nc3ccccc3c(=O)n2CCc2ccccn2)cc(OC)c1OC | 87.8% |
| NC1C(N)C(N)C1N (stereo not given) | 113% |
| COc1ccc(/C=C2/SC(=O)N(CC(=O)N3CCN(c4cc5c(cc4F)c(=O)c(C(=O)O)cn5C4CC4)CC3)C2=O)cc1 | 101% |
| Cc1ccc2c(n1)C(=O)C(Oc1ccc(Br)cc1)=CC2=O | 93.6% |
